The campaign covered roughly 5,500 compounds. About 2,000 (36%) were called active. Roughly 18% stayed inconclusive and do not appear here. Rule as the data show it: active = normalized growth mostly below about 0.91 (no sharp cut-off); inconclusive = no clear call, values can overlap the other calls; inactive = mostly above about 0.92. This is one part of the list.
Assay: chemical genetic growth profiling, strain panel (AID 1159580);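 also: tested at 20 µM; growth read once vehicle control cultures reached saturation at 30 °C; 1 = growth at the plate median or of vehicle wells; lower values mean less growth of the strain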
Settings: S. cerevisiae deletion strains, growth OD

Measured: normalized growth

COc1ccc(-c2coc3cc(O)ccc3c2=O)c(OC)c1
inactive: locus YAL013W, strain DEP1, active compounds read low 1.01 | locus YAL021C, strain ccr4, active compounds read low 0.995 | locus YAL026C, strain drs2, active compounds read low 1.01 | locus YAL030W, strain snc1, active compounds read low 1 | locus YBL061C, strain skt5, active compounds read low 0.996 | locus YBR009C, strain hhf1, active compounds read low 1.01 | locus YBR021W, strain FUR4, active compounds read low 0.887 | locus YBR023C, strain chs3, active compounds read low 1.01 | locus YBR171W, strain sec66, active compounds read low 1.01 | locus YBR229C, strain ROT2, active compounds read low 1 | locus YBR231C, strain swc5, active compounds read low 0.982 | locus YBR279W, strain paf1, active compounds read low 1.01 | locus YCL011C, strain gbp2, active compounds read low 1.03 | locus YCL016C, strain dcc1, active compounds read low 1.01 | locus YCL029C, strain bik1, active compounds read low 1.01 | locus YCL069W, strain vba3, active compounds read low 1.01 | locus YCR088W, strain abp1, active compounds read low 1 | locus YDL005C, strain med2, active compounds read low 1 | locus YDL035C, strain GPR1, active compounds read low 1 | locus YDL040C, strain nat1, active compounds read low 1 | locus YDL074C, strain BRE1, active compounds read low 1.02 | locus YDL101C, strain DUN1, active compounds read low 1 | locus YDL185W, strain tfp1, active compounds read low 0.994 | locus YDL192W, strain arf1, active compounds read low 0.99 | locus YDR001C, strain nth1, active compounds read low 1 | locus YDR069C, strain doa4, active compounds read low 0.982 | locus YDR101C, strain arx1, active compounds read low 0.982 | locus YDR137W, strain rgp1, active compounds read low 0.995 | locus YDR159W, strain sac3, active compounds read low 0.976 | locus YDR162C, strain NBP2, active compounds read low 0.937 | locus YDR195W, strain ref2 0.974 | locus YDR297W, strain sur2, active compounds read low 0.995 | locus YDR318W, strain mcm21, active compounds read low 1 | locus YDR334W, strain swr1, active compounds read low 0.994 | locus YDR335W, strain msn5, active compounds read low 1.02 | locus YDR388W, active compounds read low 1 | locus YDR392W, strain spt3, active compounds read low 0.951 | locus YDR502C, strain sam2, active compounds read low 1 | locus YEL003W, strain gim4, active compounds read low 0.985 | locus YEL037C, strain rad23, active compounds read low 1.01 | locus YEL061C, strain CIN8 (second series), active compounds read low 1 | locus YEL061C, strain CIN8, active compounds read low 1 | locus YER015W, strain faa2, active compounds read low 1.02 | locus YER016W, strain bim1, active compounds read low 0.999 | locus YER110C, active compounds read low 1.03 | locus YER111C, strain swi4, active compounds read low 0.999 | locus YER155C, strain BEM2 (second series), active compounds read low 0.977 | locus YER155C, strain BEM2, active compounds read low 1.01 | locus YER167W, strain BCK2, active compounds read low 1.01 | locus YFR010W, strain ubp6, active compounds read low 0.984 | locus YGL078C, strain dbp3, active compounds read low 0.988 | locus YGL086W, strain mad1, active compounds read low 0.991 | locus YGL167C, strain pmr1, active compounds read low 1.01 | locus YGL173C, strain kem1, active compounds read low 0.997 | locus YGL227W, strain vid30, active compounds read low 0.992 | locus YGL240W, strain doc1, active compounds read low 0.972 | locus YGL248W, strain PDE1, active compounds read low 1 | locus YGL253W, strain hxk2, active compounds read low 0.981 | locus YGR135W, strain pre9, active compounds read low 0.993 | locus YGR229C, strain SMI1, active compounds read low 0.97 | locus YGR252W, strain gcn5, active compounds read low 1.01 | locus YHR013C, strain ard1, active compounds read low 1.01 | locus YHR027C, strain rpn1, active compounds read low 1 | locus YHR030C, strain SLT2, active compounds read low 1.01 | locus YHR079C, strain IRE1 (second series), active compounds read low 1.01 | locus YHR094C, strain hxt1, active compounds read low 0.995 | locus YHR129C, strain ARP1, active compounds read low 1.02 | locus YHR142W, strain chs7, active compounds read low 0.999 | locus YHR200W, strain rpn10, active compounds read low 1 | locus YIL066C, strain RNR3, active compounds read low 0.994 | locus YIL073C, strain SPO22, active compounds read low 1.02 | locus YIL125W, strain kgd1, active compounds read low 0.996 | locus YIR030C, strain dcg1, active compounds read low 0.999 | locus YJL092W, strain hpr5, active compounds read low 1 | locus YJL095W, strain BCK1 (second series), active compounds read low 1 | locus YJL095W, strain BCK1, active compounds read low 0.976 | locus YJL115W, strain asf1, active compounds read low 1.01 | locus YJL129C, strain trk1, active compounds read low 1.03 | locus YJL134W, strain LCB3, active compounds read low 1.01 | locus YJL154C, strain vps35, active compounds read low 1 | locus YJL164C, strain tpk1, active compounds read low 1.01 | locus YJL166W, strain qcr8, active compounds read low 0.995 | locus YJL168C, strain set2, active compounds read low 1.02 | locus YJL187C, strain SWE1 (second series), active compounds read low 0.998 | locus YJL187C, strain SWE1, active compounds read low 1.02 | locus YJR043C, strain POL32, active compounds read low 0.999 | locus YJR075W, strain HOC1, active compounds read low 0.994 | locus YKL009W, strain mrt4, active compounds read low 1.04 | locus YKL068W, active compounds read low 1.01 | locus YKL085W, strain MDH1 (second series), active compounds read low 0.996 | locus YKL085W, strain MDH1, active compounds read low 0.996 | locus YKL160W, strain elf1, active compounds read low 1.02 | locus YKL190W, strain CNB1, active compounds read low 1 | locus YKR001C, strain vps1, active compounds read low 0.973 | locus YKR026C, strain gcn3, active compounds read low 1 | locus YKR091W, strain srl3, active compounds read low 1.01 | locus YLL001W, strain dnm1, active compounds read low 0.963 | locus YLL026W, active compounds read low 1 | locus YLL041C, strain sdh2, active compounds read low 1.01 | locus YLR027C, strain aat2, active compounds read low 1.01 | locus YLR039C, strain RIC1, active compounds read low 0.976 | locus YLR058C, strain SHM2, active compounds read low 1.01 | locus YLR102C, strain apc9, active compounds read low 1 | locus YLR221C, strain rsa3, active compounds read low 1 | locus YLR258W, strain gsy2, active compounds read low 1.01 | locus YLR262C, strain YPT6 (second series), active compounds read low 0.995 | locus YLR262C, strain YPT6, active compounds read low 0.989 | locus YLR268W, strain sec22, active compounds read low 0.991 | locus YLR320W, strain mms22, active compounds read low 1 | locus YLR330W, strain CHS5, active compounds read low 1.02 | locus YLR342W, strain FKS1 (second series), active compounds read low 1.03 | locus YLR342W, strain FKS1, active compounds read low 1.02 | locus YLR357W, strain rsc2, active compounds read low 0.98 | locus YLR370C, strain arc18, active compounds read low 1 | locus YLR371W, strain rom2, active compounds read low 0.998 | locus YLR384C, strain iki3, active compounds read low 0.998 | locus YLR418C, strain cdc73, active compounds read low 0.971 | locus YML016C, strain PPZ1, active compounds read low 1 | locus YML032C, strain rad52, active compounds read low 1.01 | locus YML120C, strain ndi1, active compounds read low 1.02 | locus YML124C, strain tub3, active compounds read low 1 | locus YMR058W, strain fet3, active compounds read low 1 | locus YMR078C, strain ctf18, active compounds read low 1.01 | locus YMR125W, strain sto1, active compounds read low 1.01 | locus YMR129W, active compounds read low 1.01 | locus YMR205C, strain PFK2, active compounds read low 1.01 | locus YMR223W, strain ubp8, active compounds read low 1.01 | locus YMR231W, strain pep5, active compounds read low 1.01 | locus YMR307W, strain GAS1, active compounds read low 0.901 | locus YNL067W, strain RPL9B, active compounds read low 0.984 | locus YNL071W, strain lat1, active compounds read low 1.01 | locus YNL128W, strain TEP1, active compounds read low 1 | locus YNL209W, strain ssb2, active compounds read low 1.01 | locus YNL233W, strain BNI4, active compounds read low 0.993 | locus YNL248C, strain rpa49, active compounds read low 1 | locus YNL250W, strain rad50, active compounds read low 1.01 | locus YNL271C, strain bni1, active compounds read low 0.992 | locus YNL298W, strain CLA4, active compounds read low 1.01 | locus YNL307C, strain MCK1, active compounds read low 1.01 | locus YNL322C, strain KRE1 (second series), active compounds read low 1.01 | locus YNR049C, strain mso1, active compounds read low 1.01 | locus YNR052C, strain pop2, active compounds read low 1.01 | locus YOL012C, strain htz1 0.93 | locus YOL147C, strain pex11, active compounds read low 0.998 | locus YOR001W, strain rrp6, active compounds read low 0.998 | locus YOR061W, strain CKA2, active compounds read low 1 | locus YOR069W, strain VPS5, active compounds read low 1.01 | locus YOR070C, strain gyp1, active compounds read low 1.01 | locus YOR080W, strain dia2, active compounds read low 1 | locus YOR083W, strain WHI5, active compounds read low 1.02 | locus YOR106W, strain vam3, active compounds read low 1.03 | locus YOR136W, strain idh2, active compounds read low 0.997 | locus YOR144C, strain elg1, active compounds read low 0.988 | locus YOR184W, strain ser1, active compounds read low 0.952 | locus YOR265W, strain rbl2, active compounds read low 1.01 | locus YOR270C, strain vph1, active compounds read low 0.959 | locus YOR290C, strain snf2, active compounds read low 1.02 | locus YOR316C, strain cot1, active compounds read low 1.01 | locus YPL051W, strain arl3, active compounds read low 1.01 | locus YPL055C, strain LGE1, active compounds read low 0.971 | locus YPL078C, strain atp4, active compounds read low 1.03 | locus YPL106C, strain sse1, active compounds read low 1.01 | locus YPL240C, strain hsp82, active compounds read low 1.01 | locus YPL241C, strain CIN2, active compounds read low 0.992 | locus YPR119W, strain clb2, active compounds read low 1.01 | locus YPR141C, strain kar3, active compounds read low 1 | locus YPR163C, strain tif3, active compounds read low 0.999 | locus YPR167C, strain met16, active compounds read low 1.01 | strain wtn01, active compounds read low 1.01

— PubChem BioAssay AID1159580 (chemical genetic matrix, 2015)
